Compounds without any hit were thinned out: in the full panel of roughly 83,000, 20% have a hit.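 The endpoint reported here, percent growth, reads 100 for growth as untreated, 0 for no net growth and -100 for all cells dead.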 Values without a mark were called inactive. The source made the active and inactive calls. The calls were made as follows: active = growth percent below 10; inactive = the rest.
Columns and labels:
Test in all cases: NCI-60 one-dose screen, 48 h (100 = growth as untreated, 0 = no growth, -100 = all killed)
Settings in all cases: 10 µM unless noted
SR leukemia = test system: SR leukemia
RPMI-8226 leukemia = test system: RPMI-8226 leukemia
OVCAR-8 ovarian = test system: OVCAR-8 ovarian
OVCAR-5 ovarian = test system: OVCAR-5 ovarian
OVCAR-4 ovarian = test system: OVCAR-4 ovarian
SK-OV-3 ovarian = test system: SK-OV-3 ovarian
IGROV1 ovarian = test system: IGROV1 ovarian
OVCAR-3 ovarian = test system: OVCAR-3 ovarian
HS 578T breast = test system: HS 578T breast
NCI/ADR-RES ovarian = test system: NCI/ADR-RES ovarian

SMILES | growth (SR leukemia) | growth (RPMI-8226 leukemia) | growth (OVCAR-8 ovarian) | growth (OVCAR-5 ovarian) | growth (OVCAR-4 ovarian) | growth (SK-OV-3 ovarian) | growth (IGROV1 ovarian) | growth (OVCAR-3 ovarian) | growth (HS 578T breast) | growth (NCI/ADR-RES ovarian)
Cc1cc(C)c(C#N)c(Sc2nc(C)c([N+](=O)[O-])c(C)c2C#N)n1 | 22.7% | 48.7% | 77.2% | 90.1% | 66.6% | 81.3% | 82.9% | 68.6% | 118% | 77.9%
CC1(C)N=c2cc3c(cc2N1c1ccc(Cl)cc1)=Nc1ccccc1N3c1ccc(Cl)cc1 | -41.9% (active) | -27.5% (active) | 21% | 25.5% | 39.1% | 59.4% | – | 35.9% | – | 20.4%
CCCN(CCC)C(=O)c1ccc(C)cc1 | 95% | 93.3% | 103% | 95.3% | 110% | 94.9% | 106% | 109% | 84.1% | 100%
CN1CCC(c2ccccc2)(c2ccccc2)C(=O)C1 | 78.2% | 41.7% | 95.9% | 86.8% | 57% | 103% | 89.8% | 68.7% | – | 73.9%
CCCCCCCCCCCCCCCCSC(=NCC)NCC | -43.3% (active) | -43.3% (active) | -15.4% (active) | 44.5% | – | 72.1% | -89.3% (active) | -18.1% (active) | 66.1% | 25.4%
COc1cc(/C=C/c2ccnc3ccccc23)cc(OC)c1OC | 7.06% (active) | 60.6% | 42.5% | 50.5% | 54.6% | 30.1% | 59.1% | 16.4% | 24.4% | -25.5% (active)
CC(C)c1ccc(C(=O)OC2CCCC2)cc1 | 105% | 98.3% | 113% | 101% | 106% | 107% | 103% | 99.3% | 101% | 99.9%
CSc1nc(C)c(C(=O)CCN2CCN(c3ccccn3)CC2)s1 | 94.3% | 80.1% | 98.4% | 104% | 97.5% | 102% | 119% | 104% | 102% | 110%
Oc1ccccc1N=Cc1ccccc1 | 79.2% | 62.9% | 84% | 104% | – | 104% | 94.5% | 76.2% | 108% | 84.6%
COC(=O)C(=[N+]=[N-])C(=O)c1ccc([N+](=O)[O-])o1 | 58.4% | 78.8% | 82% | 110% | 106% | 97.2% | 97.6% | 88.3% | 90.3% | 93.1%
Cc1cc2cccnc2c2ncccc12 | 6.21% (active) | 13.4% | 13% | 45.6% | 14.4% | 1.57% (active) | 29.1% | 33.8% | 61.3% | 11.2%
NC(CS/C(Cl)=C/Cl)C(=O)O (centres undefined) | 96% | 36.2% | 64.6% | 99.8% | 101% | 94% | 96.4% | 102% | 104% | 86.2%
Nc1nc(-c2ccccc2)nc(N)c1N=O | 27.4% | 41% | 54.3% | 96.9% | 83.9% | – | 68.6% | 27.7% | 65% | 78.5%
O=[n+]1c2ccccc2n([O-])c2cc(Cl)ccc21 | 1.27% (active) | 73.8% | 43% | 108% | – | 87.7% | 65.6% | 44.6% | 88.8% | 59.6%
OC(c1cc2ccc(C(F)(F)F)cc2c2cc(C(F)(F)F)ccc12)C1CCCCN1 (centres undefined) | -84.7% (active) | -54.5% (active) | -63.8% (active) | -99% (active) | -100% (active) | -100% (active) | -83.9% (active) | -100% (active) | -44.2% (active) | -84.6% (active)
S=C(S)OCN1CCOCC1 | 65.2% | 100% | 88% | 97.6% | 56.5% | 98.9% | 56.5% | 118% | – | 96.2%

SMILES | growth (SR leukemia) | growth (RPMI-8226 leukemia) | growth (OVCAR-8 ovarian) | growth (OVCAR-5 ovarian) | growth (OVCAR-4 ovarian) | growth (SK-OV-3 ovarian) | growth (IGROV1 ovarian) | growth (OVCAR-3 ovarian) | growth (HS 578T breast) | growth (NCI/ADR-RES ovarian)
N#CC(=C1SCS1)[N+](=O)[O-] | 7.48% (active) | 32% | 18.9% | 47% | 42.6% | 55% | 24.5% | 8.46% (active) | – | 20.2%
CC(C)(C)c1ccc(O)c(-c2ccccc2)c1 | 57.7% | 97.1% | 107% | 111% | 127% | 114% | 108% | 111% | – | 106%
CC1CC(C)(C)OB(OC(C)CC(C)(C)OB2OC(C)CC(C)(C)O2)O1 (centres undefined) | 96.9% | 100% | 102% | 103% | 111% | – | 107% | 76.6% | 121% | 101%
CCc1cnc2ccccc2c1/C=C/c1ccc(N(C)C)cc1 | 4.96% (active) | 67.3% | 59.5% | 75% | 79.3% | 38.5% | 42% | 16.9% | 62.8% | 21.8%
O=C1C=CC(O)=CC1=P(c1ccccc1)(c1ccccc1)c1ccccc1 | 78.8% | 74.2% | 92.4% | 74.7% | 94% | 91.5% | – | 102% | 83.2% | 102%
N=C(N)Sc1cccc[n+]1[O-] | 4.61% (active) | 7.12% (active) | 45.6% | 98.2% | 15.7% | 85.3% | 46.5% | 21.7% | 82.9% | 53.5%
CC(C)c1ccc(Nc2n[nH]c(=S)s2)cc1 | 101% | 108% | 102% | – | 104% | 106% | 106% | 98.9% | 116% | 102%
S=C=Nc1ccc(N2CCOCC2)cc1 | 71.2% | 87.8% | 102% | – | 106% | 93% | 96.9% | 109% | 99.3% | 101%
Nc1ccc(-c2ccc(N)c(S(=O)(=O)O)c2)cc1S(=O)(=O)O | 153% | 110% | 116% | 116% | – | 103% | 120% | 108% | 113% | 114%
CCOC(=O)c1c(C)[nH]c2ccc(O)cc12 | 101% | 89.5% | 97.6% | 130% | – | 99.2% | 103% | 105% | 92% | 101%
c1csc(-c2[nH]nc3c2CCc2ccccc2-3)c1 | 105% | 81.3% | 99.1% | 24.1% | – | 98.1% | 67.2% | 28.1% | 90% | 98.7%
CCCCCC[C@@H](O)C/C=C\CCCCCCCC(=O)OCCOC | 122% | 102% | 101% | 103% | – | 114% | 114% | 112% | 101% | 104%
Oc1c(Cl)cc(Cl)cc1C=NCC1CCC(CN=Cc2cc(Cl)cc(Cl)c2O)CC1 (centres undefined) | 52.3% | 76.7% | 90% | – | 75.2% | 88.5% | 69.6% | 83.5% | 92.7% | 85.2%
CN(C)c1ccc2cc3c(cc2c1)Oc1ccccc1N3.[Cl][Zn][Cl] | 12.5% | 48.9% | 70.2% | – | 64% | 106% | 78.5% | 17.6% | 106% | 86.2%
CN=C(N)N/N=C(\C)c1ccc2c(c1)Cc1ccccc1-2 | -62.4% (active) | -20.7% (active) | -66.9% (active) | -69.1% (active) | – | -74.8% (active) | 20.5% | -88.1% (active) | -19.1% (active) | -29.7% (active)
